A647 fluor: compound autofluorescence in A647 spectral region | Compound fluorescence, A647 channel (570/671 nm), Tris buffer | max dye-equivalent concentration, M | 59,000 tested, under 10 active | AID 592;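 further: values scaled relative to a standard on each plate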
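Buffer was dispensed, compounds and Alexa 647 standards were pin-transferred, and plates sat 15 min at room temperature. Intensity at 570/671 nm was then converted to dye-equivalent concentration using the plate's A647 standard curve.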
Texas Red fluor: compound fluoresces in the Texas Red spectral region; AID 587; Compound fluorescence, Texas Red channel, 547/618 nm; hits give high values; max dye-equivalent concentration, M; actives 0.06% (n = 59,000); in the data active means max dye-equivalent concentration above about 10 nM; inconclusive means between about 1.1 nM and that limit
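Pin-transferred compounds and Texas Red standards go into 100 mM Tris buffer, pH 8.0. After 15 min at room temperature, plates are imaged with 547/618 nm filters. Each value is a dye-equivalent concentration derived from the per-plate dye curve.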
Resorufin fluor: compounds fluorescent in resorufin spectral region | Compound fluorescence, resorufin region 547/598 nm, buffer; hits give high values | max dye-equivalent concentration, M | actives 0.04% (n = 59,000)
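Read-out: intrinsic compound fluorescence at ex 547/em 598 nm after 15 min at RT in pH 8.0 Tris (100 mM). Values expressed as resorufin-equivalent concentration from per-plate standard series.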
Rhodamine fluor: compound autofluorescence in rhodamine spectral region; Rhodamine-region fluorescence, 547/598 nm, Tris buffer; hits give high values; max dye-equivalent concentration, M; actives 0.05% (n = 59,000); AID 594; in the data active means max dye-equivalent concentration above about 11 nM; inconclusive means between about 1.1 nM and that limit
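qHTS spectral profiling of compounds without any target or enzyme present, in pH 8.0 Tris buffer; plates were read after a 15-minute room-temperature incubation using the rhodamine-region filter set.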
A488 autofl: compound fluoresces in the A488 spectral region. actives 0.1% (n = 59,000). max dye equivalency, M. compound autofluorescence, A488 spectral region, dye equivalency; Compound Type: qHTS ECL - MLSMR. AID 591
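Compound autofluorescence was read in 100 mM Tris pH 8.0 after 15 min at room temperature, ex 480 nm/em 540 nm. Intensities were converted to A488 dye-equivalent concentration using an on-plate six-point A488 standard curve.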
Fluorescein autfl: compound autofluorescence in fluorescein spectral region; actives 0.91% (n = 59,000); max fluorescein-equivalent concentration, M; Compound autofluorescence, 480/540 nm, fluorescein-equivalent; hits give high values; in the data active means max fluorescein-equivalent concentration above about 10 nM; inconclusive means between about 1.1 nM and that limit
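Each compound is tested across a concentration series in 100 mM Tris buffer at pH 8.0. After 15 min at room temperature, plates are imaged with 480 nm excitation and 540 nm emission filters, and intensities are converted to fluorescein-equivalent values.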
* marks the source's active call; other numbers are inactive results; i = inactive; ? = inconclusive; ! = not active in a repeat. In the library only some 0.96% were active in any assay of this set; here they are far more common. Unless noted, how the calls were made is not given here.

SMILES | A647 fluor | Texas Red fluor | Resorufin fluor | Rhodamine fluor | A488 autofl | Fluorescein autfl
COc1cccc2c1C(=O)c1c(O)c3c(c(O)c1C2=O)C[C@](O)(/C(C)=N\O)C[C@@H]3O[C@H]1C[C@H](N)[C@@H](O)[C@H](C)O1 | 1e-09 | 1.89e-08M* | 1.72e-08M* | 2.98e-08M* | ? | 7.63e-08M*
CCn1nc(-c2ccccc2)nc2c(=O)n(C)c(=O)nc1-2 | 1.87e-08 | i | i | i | 1.08e-08M* | 1.78e-07M*
CC[C@H](CO)NC(=O)[C@H]1C=C2c3cccc4[nH]cc(c34)C[C@@H]2N(C)C1 | 1.8e-09 | i | i | i | i | 2.1e-08M*
CN1CC=C2C(C#N)=C(N)C(C#N)(C#N)C(c3ccncc3)C2C1 (stereo not given) | 1e-09 | ? | i | i | ? | 4.17e-08M*
CN1C[C@H](C(=O)N[C@@]2(C)O[C@@]3(O)[C@H]4CCCN4C(=O)[C@@H](Cc4ccccc4)N3C2=O)C=C2c3cccc4[nH]cc(c34)C[C@@H]21 | 3.08e-08 | i | i | i | i | 1.8e-08M*
N[C@@H](Cc1cc(Br)c(O)c(Br)c1)C(=O)O | 1e-09 | i | i | i | i | i
O=c1cccc2n1C[C@@H]1C[C@H]2CN2CCCC[C@H]12 | 1e-09 | i | i | i | i | i
CC[C@@H](CO)NC(=O)[C@@H]1C=C2c3cccc4c3c(cn4C)C[C@H]2N(C)C1 | 1e-09 | i | i | i | ? | 4.77e-08M*
Cn1c(=O)c2nncnc2n(C)c1=O | 6.9e-09 | i | i | i | i | 1.06e-08M*
COCCOC(=O)c1c(N)n(Cc2ccco2)c2nc3ccccc3nc12 | 1e-09 | i | i | i | ? | 4.28e-08M*
COc1ccc(Cn2c(N)c(C(=O)NCc3ccco3)c3nc4ccccc4nc32)cc1OC | 1.36e-08 | i | i | i | i | ?
CCN1C[C@@]2(COC(=O)c3ccccc3N3C(=O)C[C@H](C)C3=O)CC[C@H](OC)[C@@]34[C@@H]5CC6[C@@H](OC)C[C@@](O)([C@H]5[C@H]6OC)C(O)([C@@H]13)[C@@H](OC)[C@H]24 | 1.4e-09 | i | i | i | i | i
O=C(NCP(=O)(O)O)c1cccnc1 | 1e-09 | i | i | i | i | i
CC(C)[C@@]1(NC(=O)[C@H]2C[C@H]3c4cccc5[nH]cc(c45)C[C@@H]3N(C)C2)O[C@]2(O)[C@H]3CCCN3C(=O)[C@H](Cc3ccccc3)N2C1=O | 2.5e-08 | i | i | i | i | ?
N[C@H](Cc1ccc2oc3cc(=O)c4ccccc4c-3nc2c1)C(=O)O | 1.08e-08 | 4.7e-08M* | ? | 1.16e-08M* | 3.89e-08M* | 8.49e-07M*
CC(C)[C@@]1(NC(=O)[C@@H]2C=C3c4cccc5[nH]cc(c45)C[C@@H]3N(C)C2)O[C@]2(O)[C@H]3CCCN3C(=O)[C@H](Cc3ccccc3)N2C1=O | 1.7e-09 | i | i | i | ? | 2.89e-08M*
CN1C[C@H](CNC(=O)OCc2ccccc2)C[C@@H]2c3cccc4c3c(cn4C)C[C@H]21 | 3.27e-08 | i | i | i | ? | 4.72e-08M*
C[C@H]1CC[C@]2(NC1)O[C@@H]1C[C@@H]3[C@@H]4CC=C5C[C@H](O)CC[C@@]5(C)[C@H]4CC[C@@]3(C)[C@H]1[C@@H]2C | 1e-09 | i | i | i | i | i
CCN(CC)C(=O)N[C@@H]1C=C2c3cccc4[nH]cc(c34)C[C@@H]2N(C)C1 | 1e-09 | ? | i | i | i | 1.3e-08M*!
COCCOC(=O)c1c(N)n(Cc2ccc(OC)cc2)c2nc3ccccc3nc12 | 4.9e-09 | ? | i | i | i | i
CC[C@H]1[C@@H]2C[C@@H]3[C@@H]4N(C)c5ccccc5[C@@]45C[C@@H]([C@H]2[C@@H]5O)N3[C@@H]1O | 1e-09 | i | i | i | i | i
C=C(C)[C@H]1[C@H]2OC(=O)[C@@H]1[C@]1(O)C[C@H]3O[C@]34C(=O)O[C@H]2[C@]14C | 1.9e-08 | i | i | i | i | i
CCCN1CCc2cccc3c2[C@@H]1Cc1ccc(O)c(O)c1-3 | 1e-09 | i | i | i | i | ?
CN1C[C@@H](CS(=O)(=O)N(C)C)C[C@H]2c3cccc4c3c(cn4C)C[C@@H]21 | 1e-09 | ? | i | i | i | 1.86e-08M*
CCC(=NC1CCN(Cc2ccccc2)CC1)c1c(O)[nH]c(=O)[nH]c1=O | 1e-09 | i | i | i | i | i
SMILES | A647 fluor | Texas Red fluor | Resorufin fluor | Rhodamine fluor | A488 autofl | Fluorescein autfl
CN1C[C@H](CO)C=C2c3cccc4[nH]cc(c34)C[C@@H]21 | 2.9e-09 | i | i | i | i | 2.68e-08M*
C=C[C@@H]1CN2CC[C@H]1C[C@H]2[C@@H](O)c1ccnc2ccccc12 | 1e-09 | i | i | i | i | i
CCOC(=O)c1ccc(NC(=O)c2c(O)[nH]c(=O)[nH]c2=O)cc1 | 1e-09 | ? | i | ? | 2.34e-06M* | 4.06e-05M*
C[C@@H](CO)NC(=O)[C@H]1C=C2c3cccc4[nH]cc(c34)C[C@H]2N(C)C1 | 1e-09 | i | i | i | i | ?
CC(C)OC(=O)c1c(N)n(Cc2ccco2)c2nc3ccccc3nc12 | 3.53e-08 | i | i | i | ? | 3.6e-08M*
COc1cc2c(cc1OC)[C@]13CCN4CC5=CCO[C@@H]6CC(=O)N2[C@@H]1[C@H]6[C@@H]5C[C@H]43 | 1.54e-08 | i | i | i | i | ?
c1ccc(CCN2CCOCC2)nc1 | 4.27e-08 | i | i | i | i | ?

Assay outcomes: PubChem, National Center for Advancing Translational Sciences (NCATS)
